# Results from PubChem BioAssay.
# Active and inactive are the calls of the source.
# How the values were obtained:
# [1] = binders of probe aFSTL3 on microarray, primary screen, stem cell growth factor project, biochemical, small-molecule microarray, fluorescence 635/667 (AID 1064); conditions: higher = more signal;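 also: measures binding of the biotinylated anti-FSTL3 antibody to printed compounds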
# [2] = binders from COS7 lysate, DM2A8 probe, primary screen, torsin A project, cell lysate, small-molecule microarray, fluorescence 635/667 (AID 1065); conditions: higher = more signal, COS7 lysate expressing mutant human TOR1A
# [3] = binders of probe aFGF2 on microarray, primary screen, stem cell growth factor project, biochemical, small-molecule microarray, fluorescence 635/667 (AID 1067); conditions: higher = more signal;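 also: measures binding of biotinylated aFGF2 protein to printed compounds on slides; z-score merges feature fluorescence and signal-to-noise across triplicate slides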
# [4] = binders of probe aFGF10 on microarray, primary screen, stem cell growth factor project, biochemical, small-molecule microarray, fluorescence 635/667 (AID 1071); conditions: higher = more signal;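 also: score merges 667 nm spot intensity and signal to noise from triplicate slides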
# [5] = biological target: Neurogenic locus notch homolog protein 2 (Homo sapiens) (UniProt Q04721); assay: Notch2 binders on small-molecule microarrays, primary screen, biochemical, small-molecule microarray, 635 nm fluorescence, stem cell growth factors (AID 1073); conditions: Notch2 binding, higher = more signal
# Sequence of Neurogenic locus notch homolog protein 2 (Homo sapiens) (Q04721 whole entry, looked up, canonical isoform): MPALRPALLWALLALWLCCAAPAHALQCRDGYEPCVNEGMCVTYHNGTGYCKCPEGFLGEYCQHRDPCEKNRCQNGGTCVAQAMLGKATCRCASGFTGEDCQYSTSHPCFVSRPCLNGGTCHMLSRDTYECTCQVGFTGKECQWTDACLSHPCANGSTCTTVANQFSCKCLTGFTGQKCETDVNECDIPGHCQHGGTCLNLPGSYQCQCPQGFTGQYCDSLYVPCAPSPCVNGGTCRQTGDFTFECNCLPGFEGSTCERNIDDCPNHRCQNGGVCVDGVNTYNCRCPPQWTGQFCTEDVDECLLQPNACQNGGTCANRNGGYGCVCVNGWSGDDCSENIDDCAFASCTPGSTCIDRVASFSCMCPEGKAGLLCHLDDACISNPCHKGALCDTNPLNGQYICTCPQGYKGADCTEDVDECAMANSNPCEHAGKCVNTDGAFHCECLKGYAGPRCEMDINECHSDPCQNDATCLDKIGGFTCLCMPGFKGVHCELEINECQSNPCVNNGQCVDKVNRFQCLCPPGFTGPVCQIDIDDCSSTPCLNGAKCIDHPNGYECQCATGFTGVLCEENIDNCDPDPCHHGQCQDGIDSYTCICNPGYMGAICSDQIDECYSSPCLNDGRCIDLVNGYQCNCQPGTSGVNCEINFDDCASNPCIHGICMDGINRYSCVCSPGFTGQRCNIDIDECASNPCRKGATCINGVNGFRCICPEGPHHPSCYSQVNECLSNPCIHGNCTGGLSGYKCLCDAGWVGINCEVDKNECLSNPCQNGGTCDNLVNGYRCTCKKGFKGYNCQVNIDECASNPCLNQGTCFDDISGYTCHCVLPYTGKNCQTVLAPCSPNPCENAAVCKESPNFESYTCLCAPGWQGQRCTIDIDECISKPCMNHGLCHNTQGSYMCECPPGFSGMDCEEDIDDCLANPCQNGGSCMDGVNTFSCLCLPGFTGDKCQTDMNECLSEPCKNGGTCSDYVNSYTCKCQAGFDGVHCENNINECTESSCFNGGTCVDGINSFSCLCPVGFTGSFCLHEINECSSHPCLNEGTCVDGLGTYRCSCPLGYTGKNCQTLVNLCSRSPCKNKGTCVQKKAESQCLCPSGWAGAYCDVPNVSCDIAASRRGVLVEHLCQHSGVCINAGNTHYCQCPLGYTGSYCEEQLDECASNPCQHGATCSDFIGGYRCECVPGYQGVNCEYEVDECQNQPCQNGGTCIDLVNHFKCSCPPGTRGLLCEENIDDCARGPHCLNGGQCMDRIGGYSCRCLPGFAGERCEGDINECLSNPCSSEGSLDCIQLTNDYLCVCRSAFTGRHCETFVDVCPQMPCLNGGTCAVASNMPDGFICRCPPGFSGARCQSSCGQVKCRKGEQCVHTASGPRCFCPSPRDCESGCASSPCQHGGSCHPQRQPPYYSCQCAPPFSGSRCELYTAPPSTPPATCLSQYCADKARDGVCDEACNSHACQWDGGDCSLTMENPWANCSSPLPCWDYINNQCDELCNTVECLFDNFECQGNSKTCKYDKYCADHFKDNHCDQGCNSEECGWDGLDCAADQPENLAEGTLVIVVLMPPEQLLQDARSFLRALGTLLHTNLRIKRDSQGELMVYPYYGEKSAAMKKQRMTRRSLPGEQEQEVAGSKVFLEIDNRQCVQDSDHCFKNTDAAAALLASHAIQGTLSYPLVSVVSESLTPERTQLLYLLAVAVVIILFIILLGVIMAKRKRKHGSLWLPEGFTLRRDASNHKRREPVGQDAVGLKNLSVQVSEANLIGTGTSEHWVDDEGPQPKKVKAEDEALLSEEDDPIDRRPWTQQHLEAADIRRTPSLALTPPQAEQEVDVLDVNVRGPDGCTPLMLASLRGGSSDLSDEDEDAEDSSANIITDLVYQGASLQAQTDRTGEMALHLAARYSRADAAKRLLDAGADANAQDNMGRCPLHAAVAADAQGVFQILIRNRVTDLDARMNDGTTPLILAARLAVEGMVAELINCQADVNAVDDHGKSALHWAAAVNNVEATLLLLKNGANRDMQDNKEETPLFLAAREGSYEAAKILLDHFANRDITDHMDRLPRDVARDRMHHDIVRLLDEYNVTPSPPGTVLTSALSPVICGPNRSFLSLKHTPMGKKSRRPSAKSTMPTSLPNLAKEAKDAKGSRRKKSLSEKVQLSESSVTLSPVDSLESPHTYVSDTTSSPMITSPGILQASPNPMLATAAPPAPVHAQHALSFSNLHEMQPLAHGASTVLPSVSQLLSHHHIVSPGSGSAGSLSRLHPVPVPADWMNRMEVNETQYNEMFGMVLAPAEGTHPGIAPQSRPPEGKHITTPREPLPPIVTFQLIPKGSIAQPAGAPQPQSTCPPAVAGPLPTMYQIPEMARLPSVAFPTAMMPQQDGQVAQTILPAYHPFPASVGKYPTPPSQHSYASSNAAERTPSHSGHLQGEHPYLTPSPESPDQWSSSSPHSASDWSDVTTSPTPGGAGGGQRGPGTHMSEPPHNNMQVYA
# [6] = biological target: Pro-neuregulin-1, membrane-bound isoform (Homo sapiens) (UniProt Q02297); assay: NRG1 binders on small-molecule microarrays, primary screen, psychiatric disease protein project, biochemical, small-molecule microarray, fluorescence 635/667 (AID 1075); conditions: NRG1 binding, 635 nm fluorescence, higher = more signal;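 also: score combines 667 nm spot fluorescence with signal to noise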
# Sequence of Pro-neuregulin-1, membrane-bound isoform (Homo sapiens) (Q02297 whole entry, looked up, the tested form may be a part, canonical isoform): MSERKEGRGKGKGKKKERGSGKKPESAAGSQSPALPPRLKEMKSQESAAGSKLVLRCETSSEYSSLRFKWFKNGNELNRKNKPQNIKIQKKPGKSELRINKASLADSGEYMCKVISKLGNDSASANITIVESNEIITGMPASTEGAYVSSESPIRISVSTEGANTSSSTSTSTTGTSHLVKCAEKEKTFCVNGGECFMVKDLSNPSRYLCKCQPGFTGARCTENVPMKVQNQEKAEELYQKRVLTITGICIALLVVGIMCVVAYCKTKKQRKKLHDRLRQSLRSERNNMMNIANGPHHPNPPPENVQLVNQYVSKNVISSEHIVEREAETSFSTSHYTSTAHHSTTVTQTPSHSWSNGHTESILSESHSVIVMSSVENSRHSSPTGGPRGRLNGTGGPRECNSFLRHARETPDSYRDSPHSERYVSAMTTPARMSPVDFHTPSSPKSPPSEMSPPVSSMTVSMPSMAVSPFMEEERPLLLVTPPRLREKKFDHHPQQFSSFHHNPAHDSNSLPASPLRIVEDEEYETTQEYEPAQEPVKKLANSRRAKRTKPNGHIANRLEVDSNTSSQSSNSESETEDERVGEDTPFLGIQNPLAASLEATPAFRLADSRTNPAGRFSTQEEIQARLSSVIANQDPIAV
# [7] = tested on: Neuregulin-1 EGF-like domain; assay: binders of neuregulin-1 EGF-like domain, primary screen, biochemical, small-molecule microarray, 635 nm fluorescence (AID 1081); conditions: small-molecule microarray binding, higher = more signal;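 also: binding of the protein to compounds printed on small-molecule microarray slides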
# [8] = FRG1 promoter luciferase signal modulators, primary screen, FRG1 inhibition for FSHD, cell-based, C2C12 myotubes, firefly/Renilla luciferase, luminescence (AID 1084); conditions: higher = more signal, called active from +8 up or from −8 down
# [9] = binders of probe aFST on microarray, primary screen, stem cell growth factor project, biochemical, small-molecule microarray, fluorescence 635/667 (AID 1086); conditions: higher = more signal;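 also: score merges 667 nm fluorescence with signal-to-noise of each printed compound spot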
# [10] = binders of probe aHhip on microarray, primary screen, stem cell growth factor project, biochemical, small-molecule microarray, fluorescence 635/667 (AID 1087); conditions: higher = more signal;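 also: score merges spot fluorescence at 667nm with spot signal to noise ratio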
# [11] = tested on: PRMT1 (protein arginine N-methyltransferase 1); assay: PRMT1 binders on small-molecule microarrays, primary screen, biochemical, small-molecule microarray, 635 nm fluorescence (AID 1088); conditions: small-molecule microarray binding, higher = more signal;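 also: binding of Prmt1 protein to compounds spotted on small-molecule microarray slides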
# [12] = yeast growth modulation, basal conditions, primary screen, YJM789 clinical isolate, OD600, 24 h (AID 1089);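 also: growth of clinical yeast isolate S. cerevisiae YJM 789 seeded 1000 cells per well; test concentration not given here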; conditions: S. cerevisiae YJM789 growth, higher = more signal, called active from +8 up or from −8 down
# [13] = fission yeast growth modulation, primary screen, strain 972, OD600, 24 h, no modulator (AID 1090);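 also: basal condition with compound alone and no growth modifier present; test concentration not given here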; conditions: S. pombe 972 growth, higher = more signal, called active from +8 up or from −8 down
# [14] = S. cerevisiae growth modulation with rapamycin, primary screen, strain BY4716, OD600, 96 h (AID 1091); conditions: higher = more signal, called active from +8 up or from −8 down; also: test concentration not given here
# [15] = biological target: Torsin-1A-interacting protein 2 (Homo sapiens) (UniProt Q8NFQ8); assay: LULL1 binders on small-molecule microarray, primary screen, cell lysate, human LULL1 lysate, 635/667 nm fluorescence (AID 1092); conditions: hLULL1 lysate binding, 635 nm fluorescence, higher = more signal;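 also: probe is lysate of COS7 cells overexpressing human LULL1; score merges per-feature 667 nm fluorescence with signal-to-noise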
# Sequence of Torsin-1A-interacting protein 2 (Homo sapiens) (Q8NFQ8 whole entry, looked up): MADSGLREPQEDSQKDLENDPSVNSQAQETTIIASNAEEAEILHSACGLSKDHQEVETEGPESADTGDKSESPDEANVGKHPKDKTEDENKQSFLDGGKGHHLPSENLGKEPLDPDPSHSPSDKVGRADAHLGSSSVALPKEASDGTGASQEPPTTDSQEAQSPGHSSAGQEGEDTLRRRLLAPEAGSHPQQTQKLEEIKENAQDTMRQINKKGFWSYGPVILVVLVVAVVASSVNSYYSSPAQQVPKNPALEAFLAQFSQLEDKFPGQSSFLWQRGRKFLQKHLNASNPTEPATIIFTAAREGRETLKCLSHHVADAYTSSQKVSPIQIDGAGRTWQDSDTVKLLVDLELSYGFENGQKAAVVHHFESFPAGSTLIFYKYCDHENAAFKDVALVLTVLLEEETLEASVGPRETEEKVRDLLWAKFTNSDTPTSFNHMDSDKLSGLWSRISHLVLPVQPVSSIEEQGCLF
# [16] = E. coli growth modulation, two-sided OD650, primary screen, E. coli filamentation project, strain DRC41, 24 h (AID 1093); conditions: OD650, 24 h, higher = more signal, called active from +8 up or from −8 down;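 also: MC1000 strain lacking acrAB efflux and sulA so SOS filamentation is blocked; test concentration not given here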
# [17] = small-molecule microarray binders of probe aLefty2, primary screen, biochemical, biotinylated probe, 635/667 nm fluorescence (AID 1094); conditions: higher = more signal;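 also: score merges spot fluorescence near 667 nm with spot signal-to-noise ratio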
# [18] = tested on: Noggin (protein binding on small-molecule microarray); assay: Noggin binders on small-molecule microarray, primary screen, biochemical, 635/667 nm fluorescence (AID 1095); conditions: 635 nm fluorescence, higher = more signal;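 also: score merges 667 nm feature fluorescence with signal to noise over triplicate slides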
# [19] = biological target: Neurogenic locus notch homolog protein 3 (Homo sapiens) (UniProt Q9UM47); assay: NOTCH3 binders on small-molecule microarray, primary screen, biochemical, 635/667 nm fluorescence (AID 1096); conditions: NOTCH3 binding, 635 nm fluorescence, higher = more signal
# [20] = small-molecule microarray binders of probe aEGFR, primary screen, biochemical, biotinylated probe, 635/667 nm fluorescence (AID 1097); conditions: higher = more signal;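 also: probe is a biotinylated anti-EGFR antibody binding compounds printed on slides; score combines fluorescence near 667 nm and signal to noise of each spot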
Compound,composite z-score [1],composite z-score [2],composite z-score [3],composite z-score [4],composite z-score [5],composite z-score [6],composite z-score [7],z-score [8],composite z-score [9],composite z-score [10],composite z-score [11],z-score [12],z-score [13],z-score [14],composite z-score [15],z-score [16],composite z-score [17],composite z-score [18],composite z-score [19],composite z-score [20]
CC(C)(C)N1C(=O)[C@H]2[C@H]3[C@H](O)[C@H](O)CC(=NOC[C@@H](O)COCc4ccco4)[C@H]3CC[C@H]2C1=O,0.784,0.733,-0.0423,0.227,0.0009,0.107,0.173,-0.241 (inactive),0.616,-0.0003,0.446,0.009 (inactive),0.287 (inactive),-0.229 (inactive),0.937,0.697 (inactive),0.0913,-0.192,-0.0654,-0.12
CC1(C)O[C@H]2O[C@H]([C@H](O)CON=C3[C@H]4CCn5c(=O)n(-c6ccccc6)c(=O)n5[C@H]4[C@H](O)[C@@H]4O[C@H]34)[C@H](O)[C@H]2O1,-0.278,0.0391,-0.154,0.157,0.0872,0.762,-0.431,-0.027 (inactive),-0.081,-0.0994,-0.626,-0.638 (inactive),-0.347 (inactive),-0.215 (inactive),-0.122,0.321 (inactive),-0.212,0.426,-0.412,-0.219
CCN1C(=O)[C@H]2[C@H]3[C@H](O)[C@H](O)CC(=NNC(=O)OCc4ccccc4)[C@@H]3CC[C@H]2C1=O,0.18,-0.287,-0.153,0.0519,-0.311,-0.003,-0.514,0.639 (inactive),0.302,-0.249,-0.738,-0.0309 (inactive),-0.277 (inactive),-0.133 (inactive),0.614,0.801 (inactive),-0.044,-0.0412,-0.0028,-0.118
CC(C)=CCCC(C)=CCON=C1C[C@@H](O)[C@@H](O)[C@@H]2[C@@H]3C(=O)N(c4cccc(Oc5ccccc5)c4)C(=O)[C@@H]3CC[C@H]12,-0.304,-0.0323,-0.0296,0.0259,0.206,0.691,0.877,0.122 (inactive),0.305,0.06,1.04,0.788 (inactive),-0.0823 (inactive),-0.407 (inactive),1.12,0.204 (inactive),-0.138,0.485,0.782,0.0209
CCOC(=O)[C@H](CC(C)C)NC(=O)CCC1CC(OC(=O)NCCc2ccc(F)cc2)CC2(CCCC(COC(=O)NCCOC)O2)O1 (stereo not given in full),0.12,0.305,-0.043,0.862,1.15,0.32,1.13,1.44 (inactive),0.158,0.0092,1.41,0.513 (inactive),1.13 (inactive),1.5 (inactive),1.7,-1.02 (inactive),-0.025,0.382,0.998,-0.0975
